Compound activity (PubChem)
Pf apPOL inh – Pf-apPOL DNA polymerase inhibition. Recombinant Pf-apPOL, molecular beacon fluorescence, 1.5 h. inhibition, % at 10 µM. AID 1794808. hit rate 0.25% among 210,000
mHTT-CaM PPI inh – inhibitors of human mutant huntingtin-calmodulin interaction; P42858; AlphaScreen His-mHTT/GST-CaM binding, luminescence; inhibition, % at 15 µM; hit rate 3.6% among 190,000; AID 1671202
Hits are given with their value; n = inactive; x = no result given; + = active, no number; ! = a repeat was not active. Shown are actives, neighbours in structure and some others; about 3.5% of the full set was active somewhere. Rule as the data show it: active = inhibition above about 50%; inactive = the rest.

SMILES	Pf apPOL inh	mHTT-CaM PPI inh
COc1ccccc1-n1c(O)c(C=Nc2ccccc2)c2ccccc2c1=O	n	n
CCN1CCN(c2ccc(NC(=O)C3CCCC3)cn2)C1=O	n	n
Cn1c(C2CCN(C(=O)Nc3cccc(Cl)c3)CC2)cc(=O)n2nccc12	n	n
COc1cc(C(=O)Nc2ccc3c(c2)ncn3-c2ccc(C)cc2)cc(OC)c1OC	n	53.0
COc1ccc(C2C3=C(NC(=O)C2C(N)=O)C(C(C)C)CCC3C)cc1 (centres undefined)	n	n
COCCn1cc2c3c(cccc31)CN(C(=O)Cc1ccccc1Cl)CC2	n	71
CC(=O)Nc1ccc(SC[C@H](Cc2ccccc2)N2CCN(CCc3ccccc3)CCC2=O)cc1	n	99.9
O=C(Nc1nc2c(s1)CN(C(=O)Cc1cccs1)CC2)c1cnccn1	n	n
O=C1NC(=O)C(=Cc2cn(CCOc3ccccc3)c3ccccc23)C(=O)N1	n	n
O=C(CC1CCN(S(=O)(=O)c2cccs2)CC1)N1CCN(C2CCCCC2)CC1	n	n
Cc1ccc(CNC(=O)N2CC3CCCN3c3ccccc32)cc1 (centres undefined)	n	57
Cc1nc(C(=O)NCCc2ccccn2)c(C)n1C1CCN(S(C)(=O)=O)CC1	n	n
COc1ccc(C(=O)NCc2cccnc2OC)cn1	n	n
COc1ccccc1C1C(C(=O)Nc2cccc(C(F)(F)F)c2)=C(C)NC2=C1C(=O)CCC2 (centres undefined)	n	n
CSc1ccc(C2Nc3cccc4cccc(c34)N2)cc1	x	69
CC(=O)Nc1ccc(S(=O)(=O)Nc2ccc(Oc3ccccc3)cc2)cc1	n	87
O=C1Nc2ccc(Br)cc2/C1=C/c1ccc(OC2CCCC2)cc1	n	n
CCN(CC)S(=O)(=O)c1ccc(F)c(C(=O)Nc2ccc(F)c(Cl)c2)c1	n	n
Cc1cc(/C=N/NC(N)=S)c(C)n1-c1sc2c(c1C#N)CCCC2	x	+
O=C(Nc1ccncc1)c1c(O)c2cccc3c2n(c1=O)CC3	n	n
O=C(Nc1ccc([N+](=O)[O-])cc1)N1CCN(c2ccccn2)CC1	n	n
Cc1ccc(F)cc1NC(=O)CSc1cccc2cccnc12	n	n
COc1ccc(OC)c(NC(NC(=O)c2ccco2)C(=O)c2ccc(Cl)cc2)c1 (centres undefined)	n	67.0
CCn1c(SC)nnc1-c1nn(C)c2c1CN(C(=O)c1c(F)cccc1Cl)CC2	n	n
Cc1ccc(S(=O)(=O)NCCC2CCN(C(=O)c3ccc(F)cc3)CC2)cc1C	n	n
SMILES	Pf apPOL inh	mHTT-CaM PPI inh
COc1ccc(NS(=O)(=O)c2ccc(NS(=O)(=O)c3ccc(NC(C)=O)cc3)cc2)cc1	n	n
Cc1ccc(O)c(C(=O)CC(=O)c2cccc(F)c2)c1	n	n
O=C(c1ccccc1)N1CCC(n2c(-c3ccoc3)nc3cccnc32)C1 (centres undefined)	n	n
COc1ccc(NC(=O)c2ccc(C(=O)Nc3ccc(OC)cc3OC)nc2)c(OC)c1	n	n
OCCn1c(-c2ccc(F)cc2)csc1=Nc1cccc(Cl)c1	n	98.0
COc1ccc(-c2nc3cccnc3n2C2CCN(C(=O)Nc3cccc(C)c3)C2)cc1 (centres undefined)	n	61.5
CC1(c2ccc(Cl)cc2)CC(C)(C)N(C(=O)c2cccnc2)c2ccccc21 (centres undefined)	n	n
CCCN(CCC)S(=O)(=O)c1ccc(C(=O)Nc2nc(-c3ccccn3)cs2)cc1	n	88
Cc1cccc(NC(=O)c2cc(C(C)C)n3nccc3n2)c1	n	n
COc1cc(C=C2SC(=S)N(c3ccc(C(=O)O)c(O)c3)C2=O)ccc1O	n	69.9
CCN(CC)C(=O)CSc1nc2n[nH]c(C)c2c(=N)n1-c1ccc(Oc2ccccc2)cc1	n	n
COc1cccc(NC(=O)CN2C(=O)C(c3ccccc3)=NC23CCCCCC3)c1	n	n
CSc1ccc(Cc2nnc(NC(=O)c3cc(C)oc3C)o2)cc1	n	n
O=C(Nc1nnc2ccccn12)c1ccccc1C(F)(F)F	n	n
N#CC1=C(N)OC(c2ccccc2)=C(n2cncn2)C1c1ccc(Br)cc1 (centres undefined)	n	57
O=C(NCc1ccc(Cl)cc1)C1CCN(c2cncnc2N2CCCC2)CC1	n	70
O=C(O)CCC(=O)Nc1ccccc1Br	n	n
Cn1cc(CCCC(=O)NCCc2ccc(Cl)cc2)c2ccccc21	n	n
CCNc1nc(NC(C)C)nc(OCCNS(=O)(=O)c2cc(C)ccc2C)n1	n	n
Cc1ccc(-c2noc(CCN3CCN(c4ccccn4)CC3)n2)cc1	n	n
COc1ccc(NC(=O)c2cc(C)no2)c2ccccc12	n	n
O=[N+]([O-])c1ccc(S(=O)(=O)N2CCCC2)cc1	n	x
COc1ccccc1CNC(=O)c1cnn2c(C)c(Cc3ccc(C)cc3)c(C)nc12	n	n
NNC1=NC2(CCCCC2)Cc2ccccc21	n	n
Cc1ccnc(NC(c2ccccc2C)c2ccc3cccnc3c2O)c1 (centres undefined)	n	99.0
N=C1N=NC(c2ccccc2)=CS/C1=C\c1ccc(F)cc1	n	59
O=C(NCCCn1ccnc1)c1cc(-c2ccc(Br)cc2)nc2ccccc12	n	n
COc1ccc([C@H]2C[C@@H](O)[C@H](n3cc(COC(=O)c4ccccc4)nn3)CN2Cc2cccs2)cc1	n	n
COCCN=C1Nc2ccccc2NC12CCCN(C(=O)c1ccncc1)C2 (centres undefined)	n	n
